Laboratory results reported in the supplement of paper PMC6805474.
Values without a mark were called inactive.

Tests used:
[1] = system: Schistosoma mansoni schistosomula (NMRI); test: phenotypic severity score (0-4); higher = more antischistosomal effect, active = 2 or more; details: 10 µM
[2] = system: Schistosoma mansoni schistosomula (Liberian); test: drug effect (1 - score/DMSO control score) (fraction); higher = more antischistosomal effect, active = 0.5 or more; extreme values may be limits of the assay; details: 10 µM
In short: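 Liberian-strain Schistosoma mansoni schistosomula, mechanically transformed from cercariae and pre-incubated at least 12 h, were exposed in duplicate (50 per well, flat-bottom 96-well plates) to 10 µM compound in Medium 199 with 5% FCS at 37 °C, 5% CO2, with 0.1% DMSO control wells. Wells were scored visually (10×) at 24, 48 and 72 h on a quarter-point scale from 3 (normal) to 0 (dead). Drug effect was derived from the mean test-well score relative to the mean DMSO-control score. Negative values were set to zero, and plates were valid only if control wells averaged at least 2.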
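Wherever phenotypic severity score (0-4) is given: visual microscopic scoring of shape, motility and density changes versus 0.5% DMSO solvent controls, one point per descriptor, degeneracy or death scored 4, mean of duplicate wells.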

Row | SMILES | phenotypic severity score ([1]; 24 h) | phenotypic severity score ([1]; 48 h) | phenotypic severity score ([1]; 72 h) | drug effect ([2]; 24 h) | drug effect ([2]; 48 h) | drug effect ([2]; 72 h)
1 | Cc1cccc(NC(=O)c2cc(S(=O)(=O)N(C)c3ccc(F)cc3)ccc2Cl)n1 | 0 | 0 | 0 | 0.05 | 0.135 | 0.222
2 | O=C(NC1CC1)c1ccc(CSCc2ccccc2Cl)o1 | 1 | 0 | 1 | 0.405 | 0.444 | 0.562 (active)
3 | COc1cccc(-n2nnnc2S(C)(=O)=O)c1 | 4 (active) | 4 (active) | 4 (active) | 1 (active) | 1 (active) | 1 (active)
4 | CN1CCN(c2nccc3nc(-c4ccc(F)c(F)c4)[nH]c23)CC1 | 0 | 0 | 0 | < 0 | 0.1 | 0.167
5 | COc1ccc(C2=NN(C3CCCCCC3)C(=O)C2(C)C)cc1OCc1ccccn1 |  |  |  | 0.273 | 0.4 | 0.4
6 | COc1ccccc1CNC(=O)c1cc(C2CC2)nc2c1cnn2C(C)C | 0 | 0 | 0 | 0.2 | 0.459 | 0.667 (active)
7 | O=C(Nc1ccc2c(c1)B(O)OC2)c1ccccc1C(F)(F)F | 0 | 0 | 0 | 0.1 | 0.0556 | 0.167
8 | O=C(NC1CCN(c2ccnc3ccccc23)C1)c1cccc(C(F)(F)F)c1 (configuration not stated) | 0 | 0 | 0 | 0.135 | 0.556 (active) | 0.938 (active)
9 | CC1CS(=O)(=O)CCN1/N=C/c1ccc([N+](=O)[O-])o1 (configuration not stated) | 0 | 0 | 0 | 0.3 | 0.278 | 0.625 (active)
10 | O=S(=O)(c1ccc(Cl)cc1)N1CCN(C(=S)NCc2ccco2)CC1 | 1 | 0 | 0 | 0.05 | 0.0811 | 0.111
11 | C[C@H](c1ccc2c(c1)CCCC2)N(C)c1ncc2c(N)nc(N)nc2n1 | 0 | 0 | 0 | 0.2 | 0.278 | 0.438
12 | COc1ccc(-c2cc(NC(=O)c3ccc(F)cc3Cl)ccc2OC)cc1 | 0 | 1 | 0 | 0.0909 | 0.25 | 0.236
13 | CC(Oc1ccccc1)C(=O)Nc1nc(-c2ccccn2)cs1 (configuration not stated) | 2 (active) | 0 | 4 (active) | 0.297 | 0.5 (active) | 0.625 (active)
14 | CCC(NC(=O)c1ccccc1NC(=O)c1ccc(C)cc1)C(=O)OC (configuration not stated) | 0 | 1 | 1 | 0.2 | 0.167 | 0.25
15 | CC(=O)N1CCc2cc3nc(C)cc(C)c3cc21 | 0 | 0 | 0 | 0.2 | 0.111 | 0.0625
16 | COc1cc(OC)cc(C(=O)NCC2Cc3cc(Cl)cc(-c4ccncc4)c3O2)c1 (configuration not stated) | 0 | 0 | 0 | 0.1 | 0.189 | 0.152
17 | CCOc1ccc(-c2nc(CNCCc3ccc(F)cc3)cs2)cc1 | 0 | 0 | 0 | 0.273 | 0.4 | 0.632 (active)
18 | N=C(N)c1ccc(OCCCCCOc2ccc(C(=N)N)cc2)cc1 | 0 | 0 | 0 | < 0 | < 0 | < 0
19 | CC(C)(C)c1cc(C(=O)Nc2cccnc2)cc(C(=O)Nc2cccnc2)c1 | 0 | 0 | 0 | < 0 | 0.0811 | 0.0556
20 | CNc1snc(C)c1C(=O)NCCOc1ccc(OC)cc1 | 1 | 0 | 0 | 0.0909 | 0.15 | 0.127
21 | C[C@@H]1[C@H](O)[C@@H](C)/C=C/C=C/C=C/C=C/C=C/C=C/C=C/[C@H](O[C@@H]2O[C@H](C)[C@@H](O)[C@H](N)[C@@H]2O)C[C@@H]2O[C@](O)(C[C@@H](O)C[C@@H](O)[C@H](O)CC[C@@H](O)C[C@@H](O)CC(=O)O[C@H]1C)C[C@H](O)[C@H]2C(=O)O | 0 | 0 | 0 | 0.136 | 0.15 | 0.105
22 | O=C(C1CCN(c2nnnn2-c2ccccc2)CC1)N1CCc2ccccc2C1 | 0 | 0 | 0 | 0.135 | 0.111 | 0.25
23 | O=C(OCc1ccccc1)N1CCC(c2cc(-c3ccncc3)c(-c3ccc(F)cc3)[nH]2)CC1 | 0 | 0 | 0 | 0.1 | 0.222 | 0.188

Row | SMILES | phenotypic severity score ([1]; 24 h) | phenotypic severity score ([1]; 48 h) | phenotypic severity score ([1]; 72 h) | drug effect ([2]; 24 h) | drug effect ([2]; 48 h) | drug effect ([2]; 72 h)
24 | Cc1cc2nc(NC(=O)C(C)(C)C)nc(Cl)c2n1Cc1ccc(Cl)cc1 | 0 | 0 | 0 | 0.136 | 0.4 | 0.345
25 | CCC(Sc1nc2ccccc2o1)C(=O)Nc1nccs1 (configuration not stated) | 2 (active) | 4 (active) | 4 (active) | 0.182 | 1 (active) | 1 (active)
26 | COc1ccc(C2(C(=O)Nc3ccc(Br)cc3)CCCC2)cc1 | 0 | 0 | 1 | 0.25 | 0.389 | 0.5 (active)
27 | COc1cc(-c2cc(-c3ccc(S(C)(=O)=O)cc3)cnc2N)ccc1O | 2 (active) | 1 | 1 | 0.1 | 0.189 | 0.152
28 | CS(=O)(=O)c1ccc(C(=O)N(CC2CCCO2)c2nc3ccccc3s2)cc1[N+](=O)[O-] (configuration not stated) | 4 (active) | 4 (active) | 4 (active) | 1 (active) | 1 (active) | 1 (active)
29 | CC(=O)NC[C@H]1CN(c2ccc(N3CCSCC3)c(F)c2)C(=O)O1 | 0 | 0 | 0 | 0.136 | 0.2 | 0.236
30 | Nc1ncnc2[nH]nc(Cc3cccc4ccccc34)c12 | 1 | 2 (active) | 3 (active) | 0.243 | 0.333 | 0.562 (active)
31 | O=C(NCc1cc(Cl)cc(Cl)c1)c1c(C(F)(F)F)nc2ccccn12 | 0 | 1 | 0 | 0.158 | 0.333 | 0.312
32 | Cc1ncc(-c2ccnc(Nc3ccc(S(C)(=O)=O)cc3)n2)n1C(C)C | 0 | 0 | 0 | 0.15 | 0.135 | 0.167
33 | O=C1COCc2ccc(Br)cc2N1Cc1ccc(C(F)(F)F)cc1 | 0 | 0 | 0 | 0.297 | 0.389 | 0.438
34 | COc1ccc(-c2cncc3ccc(C(=O)NCCCn4ccnc4)nc23)cc1 | 1 | 0 | 0 | < 0 | 0.027 | 0.0303
35 | N=C(N)c1ccc(-c2cc(-c3ccccc3)on2)cc1 | 2 (active) | 1 | 0 | 0.182 | 0.65 (active) | 0.455
36 | Cc1cnc(CCNC(=O)c2cc(-c3ccc(Cl)cc3)cs2)[nH]1 | 1 | 1 | 0 | 0.136 | 0.45 | 0.509 (active)
37 | O=C(c1ccc(NCCO)cc1)C1C[C@H]1c1ccc(Cl)cc1 (some centres not stated) | 0 | 0 | 0 | 0.135 | 0.278 | 0.625 (active)
38 | OC[C@H]1O[C@@H](n2c3ccc(Cl)cc3c3c(-c4cc5ccccc5o4)ncnc32)C(O)[C@H]1O (some centres not stated) | 0 | 0 | 0 | 0.158 | 0.111 | < 0
39 | COc1cc(C2=NCCN2)ccc1-n1cc(-c2cccc(C3=NCCN3)c2)nn1 | 1 | 0 | 0 | 0.243 | 0.278 | 0.5 (active)
40 | FC(F)(F)c1nnc2ccc(Cl)nn12 | 1 | 0 | 0 | 0.2 | 0.189 | 0.333
41 | CC[C@@H]([C@H](C)O)n1ncn(-c2ccc(N3CCN(c4ccc(OC[C@@H]5CO[C@@](Cn6cncn6)(c6ccc(F)cc6F)C5)cc4)CC3)cc2)c1=O | 3 (active) | 4 (active) | 4 (active) | 0.2 | 0.243 | 0.556 (active)
42 | O=C(Nc1cccc(-c2ccc(NCCCN3CCCC3)nc2)c1)c1ccccc1 | 1 | 2 (active) | 4 (active) | 0.2 | 0.459 | 0.515 (active)
43 | Cc1ccc2nc(C)c(-c3ccn(Cc4ccccc4)n3)n2c1 | 3 (active) | 4 (active) | 4 (active) | < 0 | < 0 | 0.111
44 | Cc1ccc(S(=O)(=O)n2cc(-c3ccnc(N)c3)c3cc(Br)cnc32)cc1 | 2 (active) | 3 (active) | 3 (active) | 0.45 | 0.568 (active) | 0.515 (active)
45 | CC(C)n1nc(-c2cc3c(Cl)cccc3[nH]2)c2c(N)ncnc21 | 4 (active) | 4 (active) | 4 (active) | 0.55 (active) | 0.667 (active) | 1 (active)
